Compounds with a hit are over-represented: about 8.9% of the library has one in this group of screens.
KB-3-1 cytotox – qHTS assay for MDR1-selective chemotherapeutics: Primary screen using the parental adenocarcinoma cell KB-3-1; KB-3-1 viability, CellTiter-Glo ATP luminescence, 72 h; Potency, µM (top dose mostly 46.1 µM), most hits filed as cytotoxic; 1.4% of 400,000 active; AID 1347075, 2019; note: potency is the fitted concentration of half-maximal effect; % is set by controls: 0 for no effect and ±100 for the full control effect; nearly all actives have a fitted effect of over 60% in size
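Cytotoxicity in the drug-sensitive parental line KB-3-1 was scored as loss of CellTiter-Glo luminescence following 72 h incubation with compound. Values come from curve fitting of normalized concentration-response data.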
DRD3 agonist – qHTS of D3 Dopamine Receptor Agonist: qHTS | 0.58% of 410,000 active | max activation, % | D(3) dopamine receptor (Homo sapiens), P35462 | AID 652048, 2013 | D3R DiscoveRx beta-arrestin cells, luminescence, 90 min; in the data active = max activation above about 30%; note: 0% is about no effect
Target sequence (P35462 whole entry, looked up): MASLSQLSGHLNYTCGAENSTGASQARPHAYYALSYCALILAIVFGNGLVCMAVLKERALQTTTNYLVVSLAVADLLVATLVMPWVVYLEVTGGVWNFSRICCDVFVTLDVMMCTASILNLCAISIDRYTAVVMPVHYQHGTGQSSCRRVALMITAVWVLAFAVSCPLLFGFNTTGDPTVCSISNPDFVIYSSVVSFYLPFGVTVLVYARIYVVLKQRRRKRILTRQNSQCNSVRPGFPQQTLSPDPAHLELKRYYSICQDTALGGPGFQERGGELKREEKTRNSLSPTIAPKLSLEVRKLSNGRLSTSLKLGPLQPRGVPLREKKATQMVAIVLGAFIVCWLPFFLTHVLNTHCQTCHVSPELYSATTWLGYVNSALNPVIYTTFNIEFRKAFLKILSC
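Agonist mode: compounds and dopamine controls were applied to plated cells for 90 min at 37 degrees C after an overnight attachment at 1500 cells/well. Luminescent read-out followed 30 - 60 minutes at room temperature with DiscoveRx detection reagent.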
MCF10A rerep – A quantitative high throughput screen for small molecules that induce DNA re-replication in MCF 10a normal breast cells; 2.9% of 350,000 active; AID 624296, 2012; Potency, µM (doses to about 46.1 µM), inactives show at the top dose activity, positive = re-replication, most hits filed as activators; MCF 10A DNA re-replication, Hoechst nuclear intensity, 48 h; note: potency is the fitted concentration of half-maximal effect; % of control where 0% means no effect; nearly all actives have a fitted effect of over 50% in size
SW480 rereplic – A quantitative high throughput screen for small molecules that induce DNA re-replication in SW480 colon adenocarcinoma cells; SW480 DNA re-replication, Hoechst DNA content imaging, 48 h; Potency, µM (highest dose often 46.1 µM), without a hit: at the highest dose re-replication activation, usual class: activators; 1.8% of 340,000 active; AID 624297, 2012; note: potency is the fitted concentration of half-maximal effect; % of control where 0% means no effect; nearly all actives have a fitted effect of over 55% in size
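Quantitative HTS format with DMSO vehicle controls; 48 hr drug incubation at 37 C, then 40 min Hoechst staining and scanning imager measurement at 405 nm excitation.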
KB-V1 MDR tox – qHTS assay for MDR1-selective chemotherapeutics: Primary screen using the drug-selected MDR subline cells KB-V1. KB-V1 MDR cells viability, CellTiter-Glo, 72 h. Potency, µM (highest dose often 46.1 µM), actives largely listed as cytotoxic. 3.4% of 400,000 active. AID 1347076, 2019; note: potency is the fitted concentration of half-maximal effect; % is set by controls: 0 for no effect and ±100 for the full control effect; nearly all actives have a fitted effect of over 60% in size
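Cells of the MDR subline KB-V1 are plated, dosed with compound at multiple concentrations, and incubated 72 h at 37 degrees C; CellTiter-Glo is then added and luminescence read after 10 min.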
DRD3 antagonist – qHTS of D3 Dopamine Receptor Antagonist: qHTS; D(3) dopamine receptor (Homo sapiens), P35462; D3R cells, DiscoveRx beta-arrestin luminescence, antagonist mode; stronger effect = lower value; max response, negative = inhibition, %; 2.5% of 360,000 active; AID 652054, 2013; in the data active = max response below about -50%; inconclusive = no clear call, values can overlap the other calls; note: % is set by controls: 0 for no effect and ±100 for the full control effect
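Cells plated overnight at 1500 cells/well, then exposed to library compounds with dopamine controls for 90 minutes at 37 degrees C. DiscoveRx reagent added for 30–60 minutes at room temperature; luminescence read, quantitative HTS format.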
Numbers without * were called inactive; i = inactive; ? = inconclusive; . = no result shown. Unless noted, calls come from the whole dose curve; as a rule, active = well fitted curve in the direction sought with a large enough effect; inconclusive = small, poorly fitted or top-dose-only effect, or another doubt; inactive = no such curve, though single readings can be large; an effect the other way counts as inactive or inconclusive.

SMILES	KB-3-1 cytotox	DRD3 agonist	MCF10A rerep	SW480 rereplic	KB-V1 MDR tox	DRD3 antagonist
CC(C)CNC(=O)c1ccccc1N(Cc1ccccc1)S(C)(=O)=O	i	6	1%	12µM*	i	-2
COc1c(F)c(F)c(C(=O)Nc2ccc3oc(-c4ccncc4)nc3c2)c(F)c1F	i	7	0%	-1%	?	15
CC1(C(=O)NC2CCCCC2)Cc2ccccc2C(=O)N1Cc1ccccc1Cl (centres undefined)	.	8	.	.	.	.
O=C(NCCOc1ccccc1)c1cc(C(=O)NCCOc2ccccc2)cc([N+](=O)[O-])c1	?	-10	13%	?	3.7µM*	8
O=C(CNCC1CCCO1)Nc1ccc(N2CCCCCC2)cc1 (centres undefined)	i	-10	-3%	7%	21µM*	-21
Cc1ccc2nsnc2c1S(=O)(=O)N1CCN(CCc2ccccc2)CC1	?	-6	16%	1%	12µM*	19
O=C(NNc1ccnc2cc(Cl)ccc12)C1CCCCC1	5.8µM*	5	17%	0%	?	-6
COCCNC(=O)c1c(N)n(-c2cccc(C)c2)c2nc3ccccc3nc12	i	8	18µM*	13µM*	i	8
CCc1ccccc1N(C)C(=O)Cc1c(C(=O)O)c(C)cn1C	i	-2	.	.	i	.
CCC(c1nnnn1C1CCCC1)N1CCN(C/C=C/c2ccccc2)CC1 (centres undefined)	i	-11	.	.	i	-61*
COC(=O)c1c(N)n(-c2ccc(NC(C)=O)cc2)c2nc3ccccc3nc12	i	-4	0%	-5%	i	0
CCOC(=O)N1CCN(C(=O)CCCOc2ccccc2)CC1	i	-14	-1%	-14%	i	-26
O=C1c2cccc3cc([N+](=O)[O-])cc(c23)C(=O)N1CCN1CCCC1	?	-8	?	?	?	?
COc1ccc(-c2nc3ccc(N4CCCC4)cc3c(=O)[nH]2)cc1OC	?	1	23µM*	11µM*	?	21
Cc1nn(C)c2c1c(C(F)(F)F)cc(=O)n2CC(=O)Nc1ccc(F)cc1F	i	6	.	.	i	.
Cc1c(Cl)c(C(F)F)nn1CC(=O)NC1C(=O)N2C(C(=O)O)=C(CSc3nnnn3C)CSC12 (centres undefined)	i	5	-4%	-17%	i	3
Cc1ccc(N=Cc2cc3c(cc2O)OC(N)=C(C#N)C3c2ccccc2)cc1 (centres undefined)	?	8	18µM*	?	i	63
CC(C)Oc1cc(F)ccc1-c1cc(C(=O)NCC2CCCCC2)[nH]n1	i	-11	.	.	i	-83*
Cc1ccc(N(C)S(=O)(=O)c2ccc(-c3cc(C)no3)s2)cc1	i	-11	9.2µM*	?	?	-7
Cc1sc2nc(SCC(=O)OC(C)C)n(C)c(=O)c2c1C	i	2	12%	-9%	15µM*	15
CCOc1ccc(-n2c(C)c(C(=O)OC)c3cc(O)ccc32)cc1	i	13	-8%	-1%	i	38
COc1ccc(C(=O)C[n+]2cc(Br)cc(Br)c2)cc1	i	.	.	.	i	.
Cn1ccc(C(=O)N/N=C/c2c[nH]c3ccccc23)n1	18µM*	-19	3%	-6%	i	0
Cc1ccc(OCCSc2nc3ccccc3n2CC(=O)N2CCOCC2)cc1	i	-2	.	.	i	.
Cc1ccc(C)c(CNC(=O)c2ccc3c(c2)nc2n3CCC(C)C2)c1 (centres undefined)	.	-23	.	.	.	.
SMILES	KB-3-1 cytotox	DRD3 agonist	MCF10A rerep	SW480 rereplic	KB-V1 MDR tox	DRD3 antagonist
O=C(CN1CCOCC1)Nc1ccc(NC(=O)c2ccccc2F)cc1	?	3	-1%	-8%	i	9
O=c1c2ccccc2ncn1-c1ccccc1[N+](=O)[O-]	i	5	12%	-5%	i	2
CC(C)CNC(=O)COC(=O)c1c2c(nc3ccccc13)/C(=C/c1cccs1)CC2	i	-6	3.3µM*	3.7µM*	?	7
COc1ccc(NS(=O)(=O)c2ccc(Cl)c(NC(=O)c3cccnc3Cl)c2)cc1	i	2	12%	14%	21µM*	-21
CCc1nc2ccc(C(=O)NC3CCN(Cc4ccccc4)CC3)cn2c1N(C)Cc1cccs1	i	-29	.	.	i	-77*
COc1cc(/C=C(\C#N)c2nc3ccccc3o2)ccc1O	i	-8	18µM*	17%	i	?
Cc1c(C(=O)Nc2ccc(Cl)cc2)c2ccccn2c1C(=O)c1ccccc1	?	3	26µM*	?	?	10
CCSc1ncc(Cl)c(C(=O)Nc2ccc(S(=O)(=O)N(C)c3ccccc3)cc2)n1	i	-12	.	.	i	.
O=C(Nc1ccc2nc3n(c(=O)c2c1)CCCCC3)c1c(F)ccc([N+](=O)[O-])c1F	2.3µM*	-6	?	1.3µM*	16µM*	-59*
COc1ccc(-n2nnnc2-c2cccc(OC)c2)cc1	1µM*	3	4.1µM*	3.3µM*	1.2µM*	5
CC(C)c1ccc(NC(=O)CN2CCN(c3ccccn3)CC2)cc1	i	9	15%	-2%	i	-13
CCC(C)NCCCCOc1ccc(Cl)cc1C (centres undefined)	i	-11	?	?	16µM*	-60*
COc1ccccc1CN(C)CC(=O)Nc1cccc(S(=O)(=O)N2CCCCC2)c1	i	1	?	1%	?	26
Oc1ccc(/C=N/NC(=S)NCc2ccco2)cc1	i	4	-3%	-5%	i	11
O=C(COC(=O)c1cncc(Br)c1)Nc1ccc(F)c(F)c1F	i	-11	1%	-1%	i	-19
CCN1CCN(c2ncc(C(=O)N3CCCc4ccccc43)c3ccccc23)CC1	i	4	3%	8%	i	-69*
